# Measured values as given in a collection of fitness landscapes (doi:10.1126/science.1257360).
# The full ranking holds about 140,000 sequences; the median of “enrichment ratio after two sorts for PhoP signalling” is about 0, and the highest 2% start at about 11. What follows is part of a selection rich in the highest values, with near analogues and random picks from the rest.
# B1: PhoQ; a variant is named by its letters at X, in order, P23837 (parent)
# chain: MKKLLRLFFPLSLRVRFLLATAAVVLVLSLAYGMVALIGYSVSFDKTTFRLLRGESNLFYTLAKWENNKLHVELPENIDKQSPTMTLIYDENGQLLWAQRDVPWLMKMIQPDWLKSNGFHEIEADVNDTSLLLSGDHSIQQQLQEVREDDDDAEMTHSVAVNVYPATSRMPKLTIVVVDTIPVELKSSYMVWSWFIYVLSANLLLVIPLLWVAAWWSLRPIEALAKEVRELEEHNRELLNPATTRELTSLVRNLNRLLKSERERYDKYRTTLTDLTHSLKTPLXXLQXXLRSLRSEKMSVSDAEPVMLEQISRISQQIGYYLHRASMRGGTLLSRELHPVAPLLDNLTSALNKVYQRKGVNISLDISPEISFVGEQNDFVEVMGNVLDNACKYCLEFVEISARQTDEHLYIVVEDDGPGIPLSKREVIFDRGQRVDTLRPGQGVGLAVAREITEQYEGKIVAGESMLGGARMEVIFGRQHSAPKDE
# Variants of: B1
# Experiment: enrichment ratio after two sorts for PhoP signalling (ratio (wild type AVST 3.29)); higher = more functional
# Settings: with PhoP (E. coli)
row,Variant,enrichment ratio
1,HISH,≤ 0.25
2,VTMH,≤ 0.25
3,AIRA,≤ 0.25
4,TVSY,10.4
5,MVVG,≤ 0.25
6,YGHF,≤ 0.25
7,KASL,≤ 0.25
8,SGSL,11.8
9,TVSL,14.4
10,TASL,15.1
11,NASL,≤ 0.25
12,NVSL,≤ 0.25
13,SPSL,≤ 0.25
14,YWEI,≤ 0.25
15,PCWT,≤ 0.25
16,HICM,≤ 0.25
17,DTPM,≤ 0.25
18,GECS,7.23
19,SPCQ,≤ 0.25
20,NGCQ,≤ 0.25
21,STCQ,15.3
22,GECQ,17
23,FGCS,≤ 0.25
24,RGCQ,≤ 0.25

row,Variant,enrichment ratio
1,FGCI,7.38
2,SQCQ,3.73
3,GECI,7.86
4,TGCQ,13.9
5,FGCQ,13.2
6,WIRR,≤ 0.25
7,DKPL,≤ 0.25
8,LNCS,≤ 0.25
9,HHGV,≤ 0.25
10,NSRQ,≤ 0.25
11,LTKK,≤ 0.25
12,ARTW,≤ 0.25
13,SHKM,≤ 0.25
14,ACGT,4.5
15,HFGF,≤ 0.25
16,MLHA,≤ 0.25
17,DTCQ,≤ 0.25
18,GECL,5.03
19,GNHP,≤ 0.25
20,GECA,1.47
21,ITCQ,≤ 0.25
22,GECV,16.3
23,YTCQ,1.7
24,GICQ,10.3

row,Variant,enrichment ratio
1,TTCQ,18.9
2,GTCQ,13.4
3,MTCQ,≤ 0.25
4,GNCQ,12.1
5,MPVD,≤ 0.25
6,LRSS,≤ 0.25
7,QFGG,≤ 0.25
8,YYIN,≤ 0.25
9,IIQY,≤ 0.25
10,NRIW,≤ 0.25
11,HQPD,≤ 0.25
12,YMHI,≤ 0.25
13,FYKD,≤ 0.25
14,HRDN,≤ 0.25
15,QQHS,≤ 0.25
16,YSME,1.23
17,MDWD,≤ 0.25
18,FRMF,≤ 0.25
19,GHCQ,≤ 0.25
20,GGCQ,13.2
21,NICQ,≤ 0.25
22,LNMQ,≤ 0.25
23,NCQG,≤ 0.25
24,KALL,≤ 0.25

row,Variant,enrichment ratio
1,TALI,18.1
2,TACN,13
3,NWCN,≤ 0.25
4,TALQ,15.2
5,KALQ,≤ 0.25
6,NALQ,≤ 0.25
7,TADK,≤ 0.25
8,IALI,9.02
9,YACN,≤ 0.25
10,NALL,5.99
11,TALL,12
12,PICT,≤ 0.25
13,DTQQ,≤ 0.25
14,VDFR,≤ 0.25
15,SNNF,6.15
16,GFIP,≤ 0.25
17,GLMF,1.04
18,FESF,≤ 0.25
19,AAEK,≤ 0.25
20,QIFT,≤ 0.25
21,EALN,≤ 0.25
22,TALN,18.9
23,TALC,20.9
24,TALA,13.8

row,Variant,enrichment ratio
1,TAQN,≤ 0.25
2,TALT,9.61
3,TALS,10.9
4,IALC,1.46
5,KALC,≤ 0.25
6,MHGF,≤ 0.25
7,YMMK,≤ 0.25
8,QQSN,≤ 0.25
9,NNFF,≤ 0.25
10,VDVG,≤ 0.25
11,FFRS,≤ 0.25
12,FHDF,≤ 0.25
13,MQYS,6.75
14,QTFE,≤ 0.25
15,SEKM,≤ 0.25
16,TANR,≤ 0.25
17,ASYY,≤ 0.25
18,ASAA,13.4
19,ASAS,15.3
20,ASAG,7.21
21,KSAA,≤ 0.25
22,ASAT,10.1
23,ASAI,13.2
24,ASAD,≤ 0.25

row,Variant,enrichment ratio
1,ASRY,≤ 0.25
2,IFDK,≤ 0.25
3,WHPD,≤ 0.25
4,CLCS,≤ 0.25
5,RQQL,≤ 0.25
6,HTYY,≤ 0.25
7,MKYY,≤ 0.25
8,TGYY,22.5
9,STYY,≤ 0.25
10,MEAY,13
11,MTYY,0.96
12,QEYY,17.4
13,MKAY,≤ 0.25
14,NGYY,≤ 0.25
15,QIYY,≤ 0.25
16,MEYY,18.8
17,MEYI,11
18,RGYY,≤ 0.25
19,NFDN,≤ 0.25
20,RTPI,≤ 0.25
21,RQSW,≤ 0.25
22,IMCF,≤ 0.25
23,EDGY,≤ 0.25
24,SVSR,6.38

row,Variant,enrichment ratio
1,SVAV,7.92
2,SVTR,8.52
3,SVAE,13.4
4,SVSF,12.6
5,SVGR,1.46
6,SVMR,12.6
7,SVHP,≤ 0.25
8,SVSQ,13.4
9,SVHQ,≤ 0.25
10,KFAE,≤ 0.25
11,SVHF,≤ 0.25
12,WQKA,≤ 0.25
13,ARFL,≤ 0.25
14,KVIR,≤ 0.25
15,ADCI,≤ 0.25
16,PPMF,≤ 0.25
17,RIFK,1.58
18,NEIH,≤ 0.25
19,TNDC,≤ 0.25
20,MKCG,≤ 0.25
21,SVTI,12
22,SVPA,≤ 0.25
23,SVHG,≤ 0.25
24,SVTM,14.7

row,Variant,enrichment ratio
1,SVWM,≤ 0.25
2,SVVG,6.29
3,SVTK,11.9
4,SVTS,7.51
5,SVLY,0.677
6,SVTG,13.5
7,SVVA,1.32
8,SVPM,7.47
9,GRAK,≤ 0.25
10,PILY,≤ 0.25
11,EHER,≤ 0.25
12,QSNR,≤ 0.25
13,PYGV,≤ 0.25
14,SGYP,≤ 0.25
15,IIGH,≤ 0.25
16,RDSD,≤ 0.25
17,SVMH,22.9
18,KFAH,≤ 0.25
19,KFSG,≤ 0.25
20,SVWR,≤ 0.25
21,NVCC,≤ 0.25
22,SVMG,5.71
23,SDSG,0.62
24,SVTC,3.84

row,Variant,enrichment ratio
1,NVAH,≤ 0.25
2,SVCC,16.1
3,SVSG,13.4
4,SVAH,12.7
5,RVAP,≤ 0.25
6,WQNE,≤ 0.25
7,LLNR,≤ 0.25
8,TAVV,1.05
9,ARNK,≤ 0.25
10,QMLS,≤ 0.25
11,SVSK,12.7
12,PVNG,≤ 0.25
13,SVSH,10.5
14,SVNH,3.33
15,SVCG,13.3
16,SVCI,10.4
17,LCNG,≤ 0.25
18,SVNG,12.5
19,SVWI,≤ 0.25
20,SVTH,11.9
21,SVCS,8.61
22,SVPI,5.93
23,KLIS,≤ 0.25
24,NRHS,≤ 0.25

row,Variant,enrichment ratio
1,GGDF,≤ 0.25
2,FHQD,≤ 0.25
3,IWVM,≤ 0.25
4,HEVP,≤ 0.25
5,SVMQ,15.2
6,SQSF,7.01
7,SVCH,12.5
8,SVCF,4.45
9,SVMV,9.33
10,SLSF,11.7
11,SVMS,8.47
12,KFCH,≤ 0.25
13,SRSF,≤ 0.25
14,MQII,≤ 0.25
15,RDEG,≤ 0.25
16,FSHY,≤ 0.25
17,TALR,3.62
18,HPIF,≤ 0.25
19,LCVH,≤ 0.25
20,WIVH,≤ 0.25
21,TSVH,11.7
22,TSCK,3.25
23,QEVH,≤ 0.25
24,MEVH,1.05

row,Variant,enrichment ratio
1,TSCS,14.7
2,AHVH,≤ 0.25
3,AIVH,15
4,TEVH,16.3
5,KSVH,≤ 0.25
6,KSCS,≤ 0.25
7,VGWK,≤ 0.25
8,ATFQ,2.02
9,FKND,≤ 0.25
10,AFSM,0.932
11,RMFW,≤ 0.25
12,TSCV,17.3
13,KSCV,≤ 0.25
14,KSCI,≤ 0.25
15,KYVH,≤ 0.25
16,YSCV,15.6
17,YRCV,≤ 0.25
18,SSVH,14.4
19,FSCV,9.84
20,STVH,8.82
21,YSCI,2.62
22,TSCE,8.23
23,TSCI,14.8
24,TRVP,≤ 0.25

row,Variant,enrichment ratio
1,GWST,≤ 0.25
2,PYLQ,≤ 0.25
3,FLFH,≤ 0.25
4,RFWY,≤ 0.25
5,LSFF,0.737
6,MSSN,≤ 0.25
7,RYDM,≤ 0.25
8,PWRP,≤ 0.25
9,AMPS,≤ 0.25
10,KSCQ,≤ 0.25
11,KSCA,≤ 0.25
12,NSCA,≤ 0.25
13,TSCA,15.2
14,SEVH,17.3
15,TSCQ,21.3
16,SLVH,2.06
17,KSCT,≤ 0.25
18,NSCQ,≤ 0.25
19,TSCT,18.9
20,FSCT,≤ 0.25
21,SRVH,≤ 0.25
22,AGPW,≤ 0.25
23,MEVW,≤ 0.25
24,DAWH,≤ 0.25

row,Variant,enrichment ratio
1,VVRK,≤ 0.25
2,EQCP,≤ 0.25
3,QPNQ,≤ 0.25
4,MFMV,≤ 0.25
5,FTNT,≤ 0.25
6,TGEC,1.95
7,SFRM,≤ 0.25
8,FVEG,≤ 0.25
9,FWMV,≤ 0.25
10,MDAY,≤ 0.25
11,NVLK,≤ 0.25
12,MCVN,≤ 0.25
13,MCAN,22.5
14,MCWN,16.1
15,MEAT,17.9
16,MKAT,≤ 0.25
17,MMWN,≤ 0.25
18,MCDN,≤ 0.25
19,MCNL,≤ 0.25
20,MAAN,14.7
21,MAQN,≤ 0.25
22,FDAN,≤ 0.25
23,MCAT,4.13
